A selection: hits, their analogues and other compounds. The true share with any hit is near 2.5%.
D2 ag-1 – D2 dopamine receptor (human) agonism; activation, % at 2 µM; P14416; 0.53% of 340,000 active; HEK293 T-REx D2 cells, calcium flux agonist mode;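 active = activation over 3 SD above normal in the single-dose calcium agonist read, cut at about 30% in these data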
Target sequence (P14416 whole entry, looked up): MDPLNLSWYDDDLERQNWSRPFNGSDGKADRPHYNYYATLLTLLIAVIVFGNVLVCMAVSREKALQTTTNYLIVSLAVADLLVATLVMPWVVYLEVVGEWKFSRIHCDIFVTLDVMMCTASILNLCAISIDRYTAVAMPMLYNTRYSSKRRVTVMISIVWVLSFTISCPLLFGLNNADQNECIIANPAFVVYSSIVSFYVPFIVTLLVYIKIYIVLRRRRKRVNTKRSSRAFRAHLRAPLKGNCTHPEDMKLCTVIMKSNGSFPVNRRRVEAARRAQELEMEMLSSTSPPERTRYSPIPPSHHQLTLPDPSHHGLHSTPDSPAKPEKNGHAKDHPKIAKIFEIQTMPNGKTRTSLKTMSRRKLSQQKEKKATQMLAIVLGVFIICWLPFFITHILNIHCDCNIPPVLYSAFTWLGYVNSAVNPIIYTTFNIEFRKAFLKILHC
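Agonism is scored from calcium flux in a force-coupled, inducible HEK293 cell line expressing D2, read kinetically for 180 s after compound addition against dopamine controls.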
D2 antag – D2 dopamine receptor (human) antagonism | HEK293 TREx D2 cells, calcium flux, dopamine EC80 | inhibition, % at 10 µM | 2% of 340,000 active; in the data active = inhibition above about 30%; inactive = below that, where a call was filed
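HEK293 T-REx D2 cells, tet-induced, calcium dye no-wash. Cpd pintool add, 180 s kinetic, then EC80 DA, 180 s kinetic. Ca flux read.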
D2 PAM-1 – positively modulates the human D2 dopamine receptor allosterically | 0.34% of 340,000 active | HEK293 T-REx D2, calcium flux, EC20 dopamine potentiation | AID 485347 | potentiation, % at 10 µM;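 active = potentiation over 3 SD above the plate norm, cut at about 30% in these data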
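Potentiation of an EC20 dopamine calcium response is measured in a force-coupled, tetracycline-inducible Hek293 Trex D2 line. Compound-only kinetic reads over 180 s flag agonists before dopamine addition.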
Anesthetic bind – candidate novel general anesthetic via apoferritin binding; P02791; 0.074% of 350,000 active; AID 485281; Potency, µM (highest dose often 77.5 µM), actives largely listed as inhibitors; apoferritin/1-aminoanthracene competitive binding, fluorescence; note: nearly all actives have a fitted effect of over 20% in size
Target sequence (P02791 2-175 limits assumed): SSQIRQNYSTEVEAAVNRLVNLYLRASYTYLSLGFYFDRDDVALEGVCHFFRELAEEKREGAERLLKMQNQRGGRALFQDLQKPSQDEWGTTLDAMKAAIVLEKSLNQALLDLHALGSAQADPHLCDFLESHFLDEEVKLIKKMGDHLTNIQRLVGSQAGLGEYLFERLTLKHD
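Probe: 1-aminoanthracene (50% saturated, PBS). Protein: horse-spleen apoferritin, 10 uM. Incubation: 10 min, room temperature. Detection: 380 nm excitation, 535 nm emission. Analysis: normalized response, four-parameter Hill.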
D2 PAM-2 – potentiates the human D2 dopamine receptor allosterically | 0.23% of 360,000 active | P14416 | potentiation, % (test concentration not listed) | AID 624464 | DiscoveRx D2 beta-arrestin cells, luminescence, 90 min; 100% = 57 uM dopamine signal; in the data active = potentiation above about 50%; inconclusive = mostly about 30% to 49%
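PathHunter D2 cells, attached overnight at 37 deg C, received compound in DMSO plus dopamine at EC20 (50 nM final) for 90 min at 37 deg C. Beta-arrestin recruitment was read as luminescence after 1 h with detection reagent at ambient temperature.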
D2 ag-2 – human D2 receptor agonism in beta-arrestin assay; P14416; DiscoveRx PathHunter D2 beta-arrestin, luminescence, 90 min; 100% = 57 uM dopamine signal; activation, % (no concentration beside the values); 0.084% of 360,000 active; AID 624465; in the data active = activation above about 40%; inconclusive = between about 15% and that limit
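Agonist mode: compounds alone added to overnight-plated D2 PathHunter cells for 90 min at 37 C, with 57 uM final dopamine (EC100) defining full response. Beta-arrestin recruitment detected by chemiluminescent reagent, read after 1 h at ambient temperature.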
D3 ag – confirmation of human D3 dopamine receptor agonists, beta-arrestin; 4% of 2,300 active; DiscoveRx D3 beta-arrestin cells, luminescence, 90 min; shares compounds with D2 ag-1; Potency, µM (highest dose often 76.9 µM), usual class: activators; AID 720506; note: nearly all actives have a fitted effect of over 70% in size
D2 ag-3 – counter-screen for D3 agonists: human D2 dopamine receptor agonism; AID 720507; DiscoveRx PathHunter D2 beta-arrestin, luminescence, 90 min; response scale: percent relative to full dopamine signal; shares compounds with D2 ag-1; Potency, µM (doses to about 76.9 µM), usual class: activators; 5.9% of 2,300 active; note: nearly all actives have a fitted effect of over 70% in size
Numbers stand for hits; 0 = inactive; ? = inconclusive; - = no result shown. Unless noted, calls come from the whole dose curve; as a rule, active = well fitted curve in the direction sought with a large enough effect; inconclusive = small, poorly fitted or top-dose-only effect, or another doubt; inactive = no such curve, though single readings can be large; an effect the other way counts as inactive or inconclusive.

SMILES	D2 ag-1	D2 antag	D2 PAM-1	Anesthetic bind	D2 PAM-2	D2 ag-2	D3 ag	D2 ag-3
NC(=O)c1ccc(SCC(=O)OCC(=O)NC2CCCCCCC2)c([N+](=O)[O-])c1	0	0	0	-	0	0	0	0
O=C(c1ccco1)N1CCN(CCCCOc2ccc(F)cc2)CC1	-	-	-	0	0	?	1µM	?
O=C(OCc1cn(Cc2ccccc2)nn1)c1ccccc1	0	0	0	0	0	0	-	-
CN1CCN(C(=O)c2cnn(-c3ccccc3)c2C2CCN(C(=O)OC(C)(C)C)CC2)CC1	0	-	0	0	-	-	-	-
Oc1ccc(CCNc2c3ccccc3nc3ccccc23)cc1O	91	91	0	0	0	130	11µM	5µM
COC(=O)C1CCN(Cc2ccc(C)cc2)CC1	75	69	0	0	0	?	0	?
O=S1(=O)c2ccc(Br)cc2N2CCC[C@H]2CN1Cc1ccccc1	-	-	-	-	0	0	-	-
Cc1cc(Cl)c(S(=O)(=O)N/N=C/c2ccc3c(c2)OCO3)c(Cl)c1	0	0	0	?	0	0	-	-
O=C(C1CCN(c2nnc(N3CCCC3=O)s2)CC1)N1CCN(Cc2ccc3c(c2)OCO3)CC1	57	0	0	0	0	0	0	0
COc1ccc(C(=O)N=C2SC3CS(=O)(=O)CC3N2Cc2ccccc2)cc1OC (stereo unspecified)	0	0	0	0	0	0	?	0
O=C(Cn1c(-c2ccccc2)noc1=O)N1CCC(Cc2ccccc2)CC1	0	0	0	0	0	0	-	-
OC(CNCCc1ccccc1)COc1ccc(OCC(O)CNCCc2ccccc2)cc1 (stereo unspecified)	-	-	-	0	0	0	0	0
COc1cc(C=NCC2OCCc3ccccc32)cc(OC)c1 (stereo unspecified)	42	0	0	0	0	0	0	0
OC[C@@H]1CN(Cc2ccccc2)C[C@H](n2cnc3c(N4CCCC4)ncnc32)O1	-	-	-	-	0	0	-	-
O=[N+]([O-])c1ccc(OCCCCN2CCCCC2)cc1	0	0	0	0	0	0	-	-
O=C(CSc1nnc(-c2ccco2)n1CC1CCCO1)N1CCCCC1 (stereo unspecified)	0	0	0	0	0	0	-	-
CCOC(=O)/C=C/[C@H]1CC(c2ccccc2)(c2ccccc2)CO1	0	0	0	-	0	0	0	0
O=S(=O)(/C=C/c1ccccc1)Nc1cccc(S(=O)(=O)NC2=NCCC2)c1	0	0	0	0	0	0	-	-
NC[C@@H]1O[C@H](C23CC4CC(CC(C4)C2)C3)Cc2c1ccc(O)c2O	85	66	0	0	?	50	32µM	35µM
COc1ccc(-c2nn(CC(=O)Nc3ccc(Cl)c(Cl)c3)c(=O)c3ccccc23)cc1	53.6	0	0	?	0	0	0	0
CCOC(=O)c1ccc(-c2c(-c3ccc(OC)cc3)oc(=O)c3cc(OC)c(OC)cc23)cc1F	-	-	-	-	0	0	0	0
CSCCC(=O)N1CC[C@@H](N2CCN(c3ccccc3F)CC2)[C@H](O)C1	0	45	0	0	0	0	0	?
Cc1cc(C(C)(C)C)ccc1OCCN1CCCC1	-	-	-	?	0	0	0	0
COc1ccc([C@H]2CC(=O)C=C(c3ccccc3Oc3ccccc3)C2)cc1	0	0	0	-	0	0	0	0
O=[N+]([O-])c1ccc(NN=C2CCCCC2)c([N+](=O)[O-])c1	-	-	-	-	0	0	-	-
SMILES	D2 ag-1	D2 antag	D2 PAM-1	Anesthetic bind	D2 PAM-2	D2 ag-2	D3 ag	D2 ag-3
CN(CCc1ccccn1)C1CCCN(S(=O)(=O)c2ccccc2)C1 (stereo unspecified)	0	0	0	0	0	0	-	-
CCn1nc(C)c(/C=N/NC(=O)Cn2nnc(N)n2)c1C	-	-	-	0	0	0	-	-
CC(=O)Nc1cccc(C(=O)OCc2csc(CC(=O)Nc3ccccc3C)n2)c1	0	0	0	-	0	0	0	0
CCCCCN1C(=O)/C(=C/c2c(N3CCc4ccccc4C3)nc3ccccn3c2=O)SC1=S	-	-	-	-	0	0	-	-
C[C@@H]1O[C@@H](Oc2c(-c3ccc(O)c(O)c3)oc3cc(O)cc(O)c3c2=O)[C@H](O)[C@H](O)[C@H]1O	-	-	-	-	0	0	-	-
O=C(CSc1ncnc2scc(-c3ccccc3)c12)N1CCN(Cc2ccc3c(c2)OCO3)CC1	74	70	0	0	0	?	0	?
COc1ccccc1OCC(=O)NCCS(=O)(=O)N1CCN(c2ccccc2)CC1	44	62	0	-	0	?	?	?
O=C(c1ccco1)N1CCN(Cc2ccccc2F)CC1	78	80	0	0	0	75	?	?
Cn1c(=O)[nH]c(=O)c2c1nc(N1CCN(CCO)CC1)n2Cc1ccccc1Cl	0	30.0	0	0	0	0	0	0
Cc1ccc(/C=N/N(C)C2=NS(=O)(=O)c3ccccc32)cc1	0	0	0	0	0	0	-	-
c1ccc2c(c1)nc(N1CCCCCC1)c1nncn12	-	-	-	-	0	0	-	-
Cn1c(CN2CCCC2)nc2cc(NC(=O)c3ccc(Cl)cc3)ccc21	0	0	0	0	0	0	-	-
O=C(CN1CCN(C/C=C/c2ccccc2)CC1)NC(=O)NC1CCCCC1	0	71	0	0	0	0	0	0
COC(=O)CN1C(=O)COc2ccc(Cl)cc21	0	0	0	0	0	0	-	-
Cc1ccc(NC(=O)c2oc3ccccc3c2NC(=O)C2CC2)cc1	0	0	0	0	0	0	-	-
c1ccc(-c2nccc(-c3ccc(-n4cnc5ccccc54)cc3)n2)cc1	0	0	0	0	0	0	-	-
Cc1c(N=c2scc(-c3ccccc3)n2C)c(=O)n(-c2ccccc2)n1C	66	76	0	0	0	?	0	?
Cn1c(SCC(=O)Nc2ccc(N3CCOCC3)c(Cl)c2)nnc1-c1ccccc1	-	-	-	-	0	0	-	-
